# Source: PubChem BioAssay AID1443 (Sanford-Burnham Center for Chemical Genomics, 2008)
# Out of some 220,000 compounds screened, about 880 (0.4%) were called active. What follows is part of a selection rich in actives, with near analogues and random picks from the rest. Values without a mark were called inactive.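 How the source made its calls: active means cell killing above 50% in the first pass at 4 µM, then a duplicate retest at 5 µM averaging 50% or more; inactive means the rest.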
# Assay: PPC-1 cell viability loss under TRAIL – PPC-1 cells, ATPLite luminescence, uHTS, TRAIL potentiator project, primary screen (AID 1443);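 further: plate controls were cells with TRAIL plus DMSO for no effect and medium-only wells lacking cells for full effect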
# Settings: PPC-1 cells + TRAIL, stronger effect = higher value; at 4 µM unless noted
row,SMILES,cell killing (% activity)
1,COc1ccc(Cn2c(O)c(/C=C3/C=CC=N3)c(=O)[nH]c2=O)cc1,5.9%
2,CCN(CC(=O)Nc1ccc(S(=O)(=O)N2CCCC2)cc1)CC(=O)Nc1cccc(OC)c1,6.9%
3,O=[N+]([O-])c1ccc(N2CCN(S(=O)(=O)c3ccccc3)CC2)cc1N1CCc2ccccc2C1,8.9%
4,O=c1oc2ccccc2cc1-c1cn(-c2ccccc2)c(=S)[nH]1,57.2% (active)
5,COc1ccc(C2=NOC3(CC(=O)N(c4ccc(C)cc4)C3=O)C2)cc1 (stereo not drawn),12.3%
6,O=C(NCCCN1CCN(c2ccc(F)cc2)CC1)Nc1ccc([N+](=O)[O-])cc1,-6.5%
7,COc1cc(SC)ccc1C(=O)NCCOc1ccccc1Cl,9.8%
8,O=C(N/N=C/c1cc([N+](=O)[O-])ccc1O)/C(=C\c1cccs1)NC(=O)c1ccccc1,8.1%
9,Cc1n[nH]c(=O)nc1N/N=C/c1cccs1,12.1%
10,COc1cccc(C(=O)n2ccc(-c3cccs3)n2)c1,-11.4%
11,COc1ccc(-c2cn3cccnc3n2)cc1,13.9%
12,COc1cc(SC)ccc1C(=O)Nc1cc(C)ccn1,53.7% [at 5 µM] (active)
13,COCCNc1nc(-c2ccccc2)nc2c1oc1ccccc12,8.8%
14,Cn1nccc1NC(=O)CC(CC(=O)O)c1ccccc1 (stereo not drawn),5.7%
15,CCOc1cccc(/C=C/c2ccc3ccccc3n2)c1OC(C)=O,49.3%
16,O=C(OCC1O[C@@H](OC(=O)c2cc(O)c(O)c(O)c2)[C@@H](OC(=O)c2cc(O)c(O)c(O)c2)[C@@H](OC(=O)c2cc(O)c(O)c(O)c2)[C@@H]1OC(=O)c1cc(O)c(O)c(O)c1)c1cc(O)c(O)c(O)c1 (stereo partly drawn),-9.9%
17,CCn1cc(CN2CCCC(CNS(=O)(=O)Cc3ccccc3)C2)cn1 (stereo not drawn),14.8%
18,CCOc1ccc(CN2CCN(Cc3ccon3)CC2CCO)cc1 (stereo not drawn),8.1%
19,CCN(CC)C(=O)CS(=O)CC(=O)Nc1cc(OCCOC)c(Cl)cc1Cl (stereo not drawn),3.5%
20,COc1ccc(C2=Nc3cc(C)ccc3OC2)cc1,52.1% (active)
21,Cc1cc(C)c2nc(NC(=O)c3ccc4c(c3)OCO4)sc2c1,4.5%
22,Clc1ccc(-c2cc(-c3ccccn3)on2)c(Cl)c1,88% [at 5 µM] (active)
23,c1ccc(-c2nc(NCc3ccco3)c3ccccc3n2)cc1,6.1%
24,CCOc1cc(NC(=O)c2ccccn2)c(OCC)cc1NC(=O)c1ccc(OC)cc1,6.2%
25,CC(c1ccccn1)N(CCN(C)C)C(=S)Nc1ccccc1F (stereo not drawn),20.3%
26,CCCCCCCNc1nc(Cl)nc(NCCO)n1,17.1%

row,SMILES,cell killing (% activity)
1,CCC(C)N1C(=S)SC(C)(C)C1N(O)C(=O)NC1CCCCC1 (stereo not drawn),13.9%
2,COc1cccc(-c2cc(C(=O)N/N=C/c3ccc(OC)c(COC(C)=O)c3)c3ccccc3n2)c1,4.5%
3,O=C(Cc1cccs1)N/N=C/c1ccc(OCc2ccccc2)cc1,20%
4,Cn1c(=NC(=O)CSCC(=O)N2CCCCC2)sc2ccccc21,21.3%
5,COc1cc(/C=N/Nc2nn3cnnc3c3ccccc23)cc(OC)c1OC,58.2% (active)
6,CCOC(=O)c1sc2nc(C)nc(Nc3ccc(OC)c(OC)c3)c2c1C,-11.6%
7,Cc1nc2cc3c(cc2s1)OCO3,9%
8,Cc1cc(C)nc(NC(=O)/C=C/c2ccc(Cl)cc2)n1,-2.4%
9,COC(=O)c1sc(NC(=S)NC(=O)c2ccc(C)cc2)nc1C,27.1%
10,O=c1c2ccccc2cnn1Cc1n[nH]c(=S)n1-c1ccccc1F,17.1%
11,COCCNC(=O)/C(C#N)=C/c1cccc(OCc2ccccc2)c1,6.3%
12,CC(NC(=O)CCC(=O)N1CCN(S(=O)(=O)c2ccc(Cl)cc2)CC1)c1ccccc1 (stereo not drawn),16.9%
13,Cc1cc(NC(=O)CN2CCCC(C)C2)n(-c2nc3ccccc3s2)n1 (stereo not drawn),-3.9%
14,Cc1cccc(NC(=O)C2CC(=O)OC23CCCC3)c1 (stereo not drawn),-2.2%
15,CCNC(=O)COC(=O)/C=C/c1c(C)nn(Cc2cccc(OC)c2)c1Cl,-7.2%
16,CCN1CCC2(CC1)N=C(c1ccc(F)cc1)C(=S)N2C(=O)c1ccc(C)cc1,5.2%
17,COc1ccccc1NC(=O)CCSc1nnc(-c2ccc(O)cc2)o1,-2.2%
18,Cc1nc2cc(NC(=O)Nc3cccc(F)c3)ccc2n1C,54.1% [at 5 µM] (active)
19,COc1cc2c(cc1OC)C(=O)NCC(C)(C)O2,20.2%
20,Cc1ccc(C(=O)NNc2ncnc3ccccc23)cc1,35.9%
21,O=C(O)c1ccc(N/N=C/c2cn(-c3ccccc3)nc2-c2cccs2)cc1,79% [at 5 µM] (active)
22,CCOC(=O)c1c(C)[nH]c2c1-c1ccccc1C(=O)C2=O,96.5% [at 5 µM] (active)
23,CC12C(=O)N(c3ccccc3)C(=O)C1C(c1ccccc1)N1CCCN12 (stereo not drawn),8.2%
24,c1ccc(-c2noc(-c3cccs3)n2)nc1,31.1%
25,COc1ccc(/C(C)=N/N2CCOCC2)c(O)c1,-10.1%
26,COCCn1c(C)cc(C2=NNC(=Nc3ccc(F)cc3)SC2)c1C,12.3%

row,SMILES,cell killing (% activity)
1,COc1ccc(CNC(=O)C(Cc2ccccc2)n2cccc2)cc1 (stereo not drawn),-1.5%
2,Nc1ncc(-c2cc3ccccc3oc2=O)s1,11.4%
3,COc1cc(OC)c2ccc(=O)oc2c1C(CCN1CCN(c2ccccc2)CC1)c1ccc2c(c1)OCO2 (stereo not drawn),-2.2%
4,O=C(NN1C(=O)C2C(C1=O)C1C=CC2C12CC2)c1ccccc1Cl (stereo not drawn),15.1%
5,Cc1sc2nc(COC(=O)C(NC(=O)c3ccc(Cl)cc3Cl)C(C)C)[nH]c(=O)c2c1C (stereo not drawn),2.9%
6,CN(Cc1ccccc1)Cc1ccccc1F,10.6%
7,O=C(CCl)Nc1cccc(CP(=O)(c2ccccc2)c2ccccc2)c1,-1.1%
8,O=C(Cn1c(=S)nc2ccccn21)N1CCc2ccccc2C1,-12%
9,COc1cc(/C=N/NC(=O)c2ccccc2)ccc1OS(=O)(=O)c1ccccc1,21.5%
10,CC(=O)c1sc(NC(=O)c2ccc(C)cc2)nc1C,56.3% [at 5 µM] (active)
11,CS(=O)(=O)Nc1cccc(-c2cn3ccccc3n2)c1,4.6%
12,CCOC(=O)C1=C(c2ccc(OC)cc2)C(=O)c2ccccc2C1=O,23.5%
13,COc1ccc(-c2cn3ccc(C)cc3n2)cc1,89% [at 5 µM] (active)
14,CC(=O)NC1C(Oc2ccc(C)cc2)OC2COC(c3ccco3)OC2C1O (stereo not drawn),2.4%
15,N=c1n(CCc2ccccc2)c2ccccc2n1Cc1ccccc1F,53.1% (active)
16,Cc1ccsc1/C=N/Nc1ccc(Cl)nn1,-6.9%
17,O=C(Nc1nc2ccccc2s1)c1ccc2c(c1)OCO2,61.1% (active)
18,O=C(NNC(=O)c1ccc(Cl)cc1Cl)c1cccs1,35.4%
19,Nn1c(SCC(=O)NC2CCCC2)nnc1-c1ccccc1F,2.5%
20,CCOc1ccc(/C=N/Nc2nncc(-c3ccccc3)n2)cc1OC,-7.3%
21,Cc1cc(=O)oc2c(C(=O)c3ccccc3)c(OCC(N)=O)ccc12,6.8%
22,O=C(COC(=O)c1ccc(S(=O)(=O)Nc2ccccc2)cc1)NCC1CCCO1 (stereo not drawn),14.7%
23,COC(=O)c1ccc(COc2cc([N+](=O)[O-])cc3cccnc23)cc1,-4.2%
24,NC(=O)COC(=O)/C=C/c1ccc2ccccc2n1,14.6%
25,COc1cccc(/C=N/NC(=O)c2cccc([N+](=O)[O-])c2)c1OS(=O)(=O)c1ccc(C)cc1,-0.7%
26,O=C(N/N=C/C=C/c1ccco1)c1cccs1,24.4%
